Measurements as given in PubChem BioAssay (NCI).
The panel holds about 83,000 compounds, 20% with a hit somewhere; the sample as a whole holds those more often.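 Activity criterion: percent growth below 10, measured after cells in 96-well plates were exposed to a single compound concentration for 48 hours.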 Unmarked numbers belong to inactive results. Activity calls are given as the source filed them.

test system: K-562 leukemia; assay: NCI-60 one-dose screen, 48 h (100 = growth as untreated, 0 = no growth, -100 = all killed); conditions: 10 µM

Structure (SMILES) | growth
COc1ccc2c(=O)cc(C(Cl)(Cl)Cl)oc2c1 | -12.7% (active)
c1ccc(OCCC[P+](c2ccccc2)(c2ccccc2)c2ccccc2)cc1 | 1.76% (active)
COc1cc(CSc2nc3ccc(C)cc3c(=O)n2Cc2ccccc2)cc(OC)c1OC | 13.8%
C[N+]1=C(/C=C/c2ccc(I)cc2)C(C)(C)c2ccccc21 | 109%
COc1ccccc1S(=O)(=O)Nc1ccc2c(c1)CN(C)C(=O)N2 | 28.6%
CCC(O)c1ccc(Br)cc1NC(=O)c1cccc(Cl)c1 (configuration not stated) | 8.78% (active)
CCCCn1c(=O)[nH]c(N)c(C(c2ccc(Cl)cc2)c2c(N)[nH]c(=O)n(CCCC)c2=O)c1=O | 28.7%
COc1ccc(C(=O)/C=C/c2cc(-c3ccc4c(c3)OCO4)n[nH]2)cc1OC | 23.8%
COc1ccc2oc(=O)cc(C(c3ccc[nH]3)c3ccc[nH]3)c2c1 | 4.44% (active)

test system: MALME-3M melanoma; assay: as above; conditions: 10 µM

Structure (SMILES) | growth
CCCCCCCCCCCC(=O)NCCCN(C)C | 111%
Nc1ccc(C2=CC(c3ccc(Cl)cc3)N3C=CSC3=N2)cc1 (configuration not stated) | -82.8% (active)
CC(=O)n1nc(C(=O)OC(C)(C)C)c2cc(F)c(F)cc21 | 98.7%
COC(=O)c1c(C)nc(Nc2nc3ccccc3s2)nc1-c1ccc(Cl)cc1Cl | 97.1%
O=C(O)CCCCSCCCCC(=O)O | 101%
COc1cc(-c2nc3ccc(C)cc3[nH]2)ccc1OCC(=O)N=Nc1c(O)[nH]c2ccccc12 | -68.8% (active)
CC1=CSC2=NC(c3ccc(Cl)c(Cl)c3)=CC(c3ccc(Cl)cc3)N12 (configuration not stated) | -22.7% (active)
COc1ccc(Nc2ccnc(N3CCN(c4ccnc5cc(Cl)ccc45)CC3)n2)cc1 | 5.65% (active)
Cn1cnc([N+](=O)[O-])c1/C=C1\Oc2ccc(Cl)cc2C1=O | 87.6%
CCOC(=O)Cn1nnc(-c2ccc(OCc3ccccc3F)cc2)n1 | 36.9%
COc1ccc(/C(CS(=O)(=O)c2ccccc2)=N\O)cc1 | 106%
COc1ccc(S(=O)(=O)Nc2cc(/C=C\c3cc(OC)c(OC)c(OC)c3)ccc2OC)cc1 | 50%
COc1ccc2nc(C)cc(Nc3ccc(Cl)cc3)c2c1 | 114%
COc1cc(-c2nc3ccc(C)cc3[nH]2)ccc1OCc1nnc(-c2ccc(CC(C)C)cc2)o1 | 98%
Cc1noc(C)c1-c1ccc2nc(NC(=O)[C@H]3CCN(C#N)C3)cn2c1 | 75.6%
COc1ccc(COC(=O)CC(C)C)cc1 | 100%
Cc1ccc(-n2nnc3c(sc4ccccc43)c2=O)cc1 | 68.1%
Nc1ccn([C@@H]2O[C@H](COP(=O)(O)O[C@@H]3C[C@H](n4cc(F)c(=O)[nH]c4=O)O[C@@H]3COP(=O)(O)O[C@@H]3C[C@H](n4cc(F)c(=O)[nH]c4=O)O[C@@H]3COP(=O)(O)O[C@@H]3C[C@H](n4cc(F)c(=O)[nH]c4=O)O[C@@H]3COP(=O)(O)O[C@@H]3C[C@H](n4cc(F)c(=O)[nH]c4=O)O[C@@H]3COP(=O)(O)O[C@@H]3C[C@H](n4cc(F)c(=O)[nH]c4=O)O[C@@H]3COP(=O)(O)O[C@@H]3C[C@H](n4cc(F)c(=O)[nH]c4=O)O[C@@H]3COP(=O)(O)O[C@@H]3C[C@H](n4cc(F)c(=O)[nH]c4=O)O[C@@H]3COP(=O)(O)O[C@@H]3C[C@H](n4cc(F)c(=O)[nH]c4=O)O[C@@H]3COP(=O)(O)O[C@@H]3C[C@H](n4cc(F)c(=O)[nH]c4=O)O[C@@H]3COP(=O)(O)O[C@@H]3C[C@H](n4cc(F)c(=O)[nH]c4=O)O[C@@H]3COP(=O)(O)OCCOCCOCCOCCOCCOCCO)[C@H](O)C2O)c(=O)n1 (some centres not stated) | 64%
COc1ccc(-c2nnc(COc3ccc(NC(=O)Nc4cccc(C(F)(F)F)c4)cc3F)o2)cc1 | 60.5%

Structure (SMILES) | growth
Fc1ccc(Nc2ccnc(N3CCN(c4ccnc5cc(Cl)ccc45)CC3)n2)cc1 | 52.9%
CCOC(=O)c1cc(-c2ccccc2)nc(N)n1 | 111%
CC1(CO)CCCC12OCCO2 (configuration not stated) | 113%
CCc1c(C)[nH]c(=O)c(C(N)=O)c1C#N | 103%
CCOc1ccc2c(c1)CC[C@@H]1[C@@H]2CC[C@]2(C)[C@@H](O)[C@@H](O)C[C@@H]12 | 91.4%
COc1ccc(OC)c([N+](=O)[O-])c1C=O | 108%
CCOC(=O)Nc1ccc2c(c1)C(=O)N(CC)c1ccccc1O2 | 68%
Cc1ccc(C)c2c1sc1nc3n[nH]c(N)c3c(=N)n12 | 128%
c1ccc(CC(NCCNC(Cc2ccccc2)c2ccccc2)c2ccccc2)cc1 (configuration not stated) | -22.5% (active)
Cc1ccc2nc(-c3ccc(OCC(=O)N=Nc4c(O)[nH]c5ccccc45)cc3)[nH]c2c1 | 95.8%
COc1ccc2c(=O)cc(C(Cl)(Cl)Cl)oc2c1 | -87.5% (active)
c1ccc(OCCC[P+](c2ccccc2)(c2ccccc2)c2ccccc2)cc1 | 16.5%
COc1cc(CSc2nc3ccc(C)cc3c(=O)n2Cc2ccccc2)cc(OC)c1OC | 30.1%
C[N+]1=C(/C=C/c2ccc(I)cc2)C(C)(C)c2ccccc21 | 86%
COc1ccccc1S(=O)(=O)Nc1ccc2c(c1)CN(C)C(=O)N2 | 32.2%
CCC(O)c1ccc(Br)cc1NC(=O)c1cccc(Cl)c1 (configuration not stated) | -3.37% (active)
CCCCn1c(=O)[nH]c(N)c(C(c2ccc(Cl)cc2)c2c(N)[nH]c(=O)n(CCCC)c2=O)c1=O | 68.9%
COc1ccc(C(=O)/C=C/c2cc(-c3ccc4c(c3)OCO4)n[nH]2)cc1OC | 94.4%
COc1ccc2oc(=O)cc(C(c3ccc[nH]3)c3ccc[nH]3)c2c1 | 49.6%
